Measurements reported in PubChem BioAssay (NCATS).
Where “and” joins values, the source holds several entries; their conditions need not be identical. Identical values can stand only once. Results filed as inconclusive are left out. Where a call stands in place of a potency, no number is given. Calls of active or inactive are those of the source. Unless noted, calls follow the shape of the dose curve; as a rule, active = well fitted curve in the direction sought with a large enough effect; inconclusive = small, poorly fitted or top-dose-only effect, or another doubt; inactive = no such curve, though single readings can be large; an effect the other way counts as inactive or inconclusive.

What was measured:
[1] = Validation of Assay for Modulators of Lamin A Splicing (AID 1459; active = well fitted curve in the direction sought with a large enough effect in the signal ratio; the % refers to the signal ratio;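 also: cells exposed to compound for two days before reading; ratio rise marks activators and ratio drop marks inhibitors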)
Summary of the method: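 S3 HeLa cells stably expressing a lamin A-EGFP splicing minigene and DsRed2 were seeded at 600 cells/well in Opti-MEM with 2% FBS, pin-dosed, and incubated 48 hrs at 37 °C, 5% CO2. Laser-scanning cytometry (488 nm) gave GFP/RFP total intensity ratio.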

[2] = qHTS Assay for Lipid Storage Modulators (AID 1519; calls by dose curve); conditions: Drosophila S3 cells, BODIPY lipid droplet/cell ratio, laser cytometry, cells loaded with oleic acid; for activity change, negative = inhibition: at 57.5 µM (top of the series)
Summary of the method: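 Cells seeded at 5,000 per well were treated with compounds over a concentration series and loaded with oleic acid (400 uM, as added). Lipid droplet fluorescence (488 nm excitation, 500-530 nm channel) was read by laser-scanning cytometry and normalized to 20 uM Triacsin C.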

[3] = molecular target: DNA repair nuclease/redox regulator APEX1 (Homo sapiens) (UniProt P27695); assay: qHTS Validation Assay for Inhibitors of the Human Apurinic/apyrimidinic Endonuclease 1 (APE1) (AID 1705; also: potency is read from the fitted curve at half-maximal effect;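 as to activity change, negative = inhibition: TAMRA fluorescence gain over two minutes as APE1 cuts a quenched THF abasic duplex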)
Summary of the method: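 Human APE1 was preincubated with compound for 15 min at room temperature, then 50 nM (final) THF-abasic double-stranded DNA substrate bearing 5'-TAMRA and 3'-BHQ-2 was added. Incision-driven fluorescence rise (ex 525/em 598 nm) was read kinetically.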

[4] = Counterscreen for APE1 Inhibitors: Fluorescent Dye Displacement Validation Assay (AID 1707)
Summary of the method: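 Counterscreen flags promiscuous DNA binders: compounds displacing ThO from duplex DNA (abasic THF site, 50 nM) reduce 540 nm emission (480 nm excitation). ThO 250 nM final; Tris-HCl pH 7.5 with NaCl, MgCl2 and Tween-20.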

[5] = qHTS for differential inhibitors of proliferation of Plasmodium falciparum line 7G8 (AID 1815);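 also: parasite growth measured after three days of incubation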; also: potency is read from the fitted curve at half-maximal effect
[6] = qHTS for differential inhibitors of proliferation of Plasmodium falciparum line GB4 (AID 1816); conditions: Potency: Plasmodium falciparum GB4 proliferation inhibition;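 also: parasite growth measured after 72 h incubation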; also: potency is read from the fitted curve at half-maximal effect
[7] = qHTS for differential inhibitors of proliferation of Plasmodium falciparum line 3D7 (AID 1876); also: potency is read from the fitted curve at half-maximal effect
[8] = qHTS for differential inhibitors of proliferation of Plasmodium falciparum line D10 (AID 1877);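 also: parasites grown with compound for 72 h before DNA staining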; also: potency is read from the fitted curve at half-maximal effect
[9] = qHTS for differential inhibitors of proliferation of Plasmodium falciparum line Dd2 (AID 1882); conditions: Potency: Plasmodium falciparum Dd2 proliferation inhibition; also: nearly all actives have a fitted effect of over 65% in size; also: potency is read from the fitted curve at half-maximal effect;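 as to activity change, negative = inhibition: compound exposure of 72 h on infected erythrocytes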
Summary of the method: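 RBC culture, 0.3% parasitemia / 2.5% Hct final; cpd added by pin tool in DMSO; 72 h, 37 C, 5% CO2; lysis buffer + SYBR Green I, o/n RT dark; FI 485/535; norm. to artemisinin 0.29 uM and DMSO.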

[10] = qHTS for differential inhibitors of proliferation of Plasmodium falciparum line W2 (AID 1883); conditions: Potency: Plasmodium falciparum W2 proliferation inhibition;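 also: parasites grown with compound for 72 h before lysis and staining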; also: potency is read from the fitted curve at half-maximal effect
[11] = qHTS for differential inhibitors of proliferation of Plasmodium falciparum line HB3 (AID 1886); conditions: Potency: Plasmodium falciparum HB3 proliferation inhibition;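 also: parasites grown with compound for 72 h before SYBR Green readout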; also: potency is read from the fitted curve at half-maximal effect
[12] = qHTS Assay for Modulators of Human Peripheral Myelin Protein 22 (PMP22) Expression/Activity (AID 1967; active = well fitted curve in the direction sought with a large enough effect in the signal ratio; the % refers to the signal ratio)
Summary of the method: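 MSC80 mouse Schwann cells stably carrying Pmp22 promoter–green click beetle luciferase plus EF-alpha–red luciferase control were dosed for 24h at 37 °C. Dual-colour luminescence was filter-overlap corrected; %Activity came from green/red ratio versus untreated cells.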

[13] = molecular target: Ferritin light chain (Equus caballus) (UniProt P02791); assay: qHTS Validation Assay for Identification of Novel General Anesthetics (AID 2323)
Summary of the method: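 Competitive displacement of profluorescent 1-aminoanthracene (1-AMA, 50% saturated solution in PBS) from 10 uM horse-spleen apoferritin. Compounds incubated 10 min at room temperature; fluorescence read at 380 nm excitation/535 nm emission, normalized to free 1-AMA and complex, fitted with four-parameter Hill equation.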

[14] = molecular target: ATP-dependent DNA helicase Q1 (Homo sapiens) (UniProt P46063); assay: qHTS Validation Assay for Inhibitors of RecQ-Like Dna Helicase 1 (RECQ1) (AID 2353)
Summary of the method: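 RECQ1T1 50 nM; forked duplex (20 bp + 30-nt ss tails) 200 nM, ATP 2 mM final; pH 8.0, 2 mM MgCl2, 2.5 ug/ml poly(dI-dC); 15 min compound preincubation; discontinuous kinetic read over 2 h at RT.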

[15] = molecular target: RecQ-like DNA helicase BLM (Homo sapiens) (UniProt P54132); assay: qHTS Validation Assay for Inhibitors of Bloom's syndrome helicase (BLM) (AID 2364)
Summary of the method: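 Forked 20-bp duplex substrate (200 nM, TAMRA/BHQ-2) plus 2 mM ATP added after 15 min compound preincubation with 50 nM enzyme, pH 8.0, poly(dI-dC) 2.5 ug/ml. Strand separation followed by fluorescence (525/598 nm) over 2 h, normalized to enzyme-free and DMSO controls.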

[16] = molecular target: Endonuclease 4 (Escherichia coli (strain K12)) (UniProt P0A6C1); assay: Counterscreen for APE1 Inhibitors: qHTS Validation Assay for Inhibitors of Endonuclease IV (AID 1708)
Summary of the method: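 The reaction buffer contained 50 mM Tris-HCl pH 7.5, 50 mM NaCl, 2 mM MgCl2, 1 mM DTT and 0.01% Tween-20. Incision of a 50 nM fluorophore/quencher THF substrate by 2 nM enzyme was measured kinetically.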

[17] = molecular target: alpha-glucosidase (Oryza sativa, rice) (UniProt Q653V4); assay: Counterscreen for Glucocerebrosidase Inhibitors: qHTS Assay for Rice alpha-Glucosidase at pH 5.0 (AID 997)
Summary of the method: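 Endpoint fluorogenic assay at pH 5.0: compounds (0.7 nM to 77 uM) titrated against 4 nM rice enzyme and 400 uM 4-MU-alpha-glucoside for 20 min at room temperature; NaOH/glycine stop, read ex 365/em 440 nm, Hill-fitted AC50.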

[18] = measured here: cell count channel max response
[19] = measured here: lipid channel max response

ATP-dependent DNA helicase Q1 (Homo sapiens), sequence (P46063 whole entry, looked up): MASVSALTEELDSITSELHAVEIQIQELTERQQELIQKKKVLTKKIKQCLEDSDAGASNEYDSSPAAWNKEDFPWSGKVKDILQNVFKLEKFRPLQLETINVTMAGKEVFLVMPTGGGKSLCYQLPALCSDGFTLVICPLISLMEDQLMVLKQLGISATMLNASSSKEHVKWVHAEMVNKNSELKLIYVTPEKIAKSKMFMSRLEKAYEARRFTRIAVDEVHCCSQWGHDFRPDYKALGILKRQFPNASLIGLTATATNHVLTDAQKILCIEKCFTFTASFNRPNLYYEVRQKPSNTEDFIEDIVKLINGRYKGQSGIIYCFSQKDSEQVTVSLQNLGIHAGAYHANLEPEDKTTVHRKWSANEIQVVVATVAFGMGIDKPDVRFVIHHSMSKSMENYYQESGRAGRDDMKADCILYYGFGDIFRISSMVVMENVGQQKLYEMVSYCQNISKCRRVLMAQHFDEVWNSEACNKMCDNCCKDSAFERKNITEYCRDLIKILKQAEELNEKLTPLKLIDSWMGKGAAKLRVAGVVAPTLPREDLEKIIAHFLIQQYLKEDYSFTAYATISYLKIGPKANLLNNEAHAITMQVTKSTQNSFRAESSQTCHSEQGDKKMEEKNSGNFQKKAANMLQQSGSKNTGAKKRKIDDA
RecQ-like DNA helicase BLM (Homo sapiens), sequence (P54132 whole entry, looked up): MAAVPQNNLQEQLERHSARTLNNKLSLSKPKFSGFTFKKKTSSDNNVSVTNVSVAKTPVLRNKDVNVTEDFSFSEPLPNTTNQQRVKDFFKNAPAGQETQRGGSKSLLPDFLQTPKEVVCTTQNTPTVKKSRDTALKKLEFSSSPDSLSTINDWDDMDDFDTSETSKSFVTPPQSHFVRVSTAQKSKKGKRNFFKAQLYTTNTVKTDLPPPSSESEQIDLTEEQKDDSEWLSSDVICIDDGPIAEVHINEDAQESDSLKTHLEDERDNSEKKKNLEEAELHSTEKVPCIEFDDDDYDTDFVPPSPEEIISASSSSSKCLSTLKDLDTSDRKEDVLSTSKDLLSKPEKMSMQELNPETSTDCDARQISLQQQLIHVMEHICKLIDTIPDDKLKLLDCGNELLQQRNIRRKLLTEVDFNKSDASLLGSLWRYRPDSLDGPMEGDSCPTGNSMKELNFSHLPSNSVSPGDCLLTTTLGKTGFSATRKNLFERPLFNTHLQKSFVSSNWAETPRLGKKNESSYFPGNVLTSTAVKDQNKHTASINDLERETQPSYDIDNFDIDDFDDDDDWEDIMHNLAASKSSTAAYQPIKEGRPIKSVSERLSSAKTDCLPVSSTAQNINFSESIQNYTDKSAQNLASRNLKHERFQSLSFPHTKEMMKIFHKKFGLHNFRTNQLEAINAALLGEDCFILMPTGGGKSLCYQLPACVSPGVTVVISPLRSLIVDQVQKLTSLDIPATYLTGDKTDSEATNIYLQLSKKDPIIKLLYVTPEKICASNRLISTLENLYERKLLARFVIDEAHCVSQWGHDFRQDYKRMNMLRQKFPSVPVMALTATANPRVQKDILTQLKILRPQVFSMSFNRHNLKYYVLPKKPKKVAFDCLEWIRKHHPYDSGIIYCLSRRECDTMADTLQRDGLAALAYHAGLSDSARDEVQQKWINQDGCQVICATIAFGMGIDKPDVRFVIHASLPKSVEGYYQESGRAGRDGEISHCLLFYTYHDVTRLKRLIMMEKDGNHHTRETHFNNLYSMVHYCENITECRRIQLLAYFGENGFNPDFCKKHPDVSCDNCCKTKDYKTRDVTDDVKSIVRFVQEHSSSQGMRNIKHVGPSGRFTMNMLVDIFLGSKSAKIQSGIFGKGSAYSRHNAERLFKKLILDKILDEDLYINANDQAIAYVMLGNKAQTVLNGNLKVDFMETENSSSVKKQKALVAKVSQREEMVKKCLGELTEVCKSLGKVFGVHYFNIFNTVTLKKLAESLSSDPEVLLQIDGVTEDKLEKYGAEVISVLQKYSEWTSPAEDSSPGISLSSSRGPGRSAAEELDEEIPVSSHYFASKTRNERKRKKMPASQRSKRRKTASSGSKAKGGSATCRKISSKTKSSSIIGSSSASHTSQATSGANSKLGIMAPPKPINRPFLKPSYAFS
DNA repair nuclease/redox regulator APEX1 (Homo sapiens), sequence (P27695 whole entry, looked up): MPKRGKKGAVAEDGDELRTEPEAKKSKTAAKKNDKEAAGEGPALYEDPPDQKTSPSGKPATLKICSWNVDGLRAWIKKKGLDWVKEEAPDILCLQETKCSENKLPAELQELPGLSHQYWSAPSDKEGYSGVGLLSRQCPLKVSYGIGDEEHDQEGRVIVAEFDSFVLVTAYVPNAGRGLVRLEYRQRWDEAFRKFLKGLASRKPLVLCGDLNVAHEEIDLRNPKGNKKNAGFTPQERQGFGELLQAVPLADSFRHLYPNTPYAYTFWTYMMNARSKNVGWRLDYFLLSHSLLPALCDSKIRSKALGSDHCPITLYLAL
Ferritin light chain (Equus caballus), sequence (P02791 2-175 limits assumed): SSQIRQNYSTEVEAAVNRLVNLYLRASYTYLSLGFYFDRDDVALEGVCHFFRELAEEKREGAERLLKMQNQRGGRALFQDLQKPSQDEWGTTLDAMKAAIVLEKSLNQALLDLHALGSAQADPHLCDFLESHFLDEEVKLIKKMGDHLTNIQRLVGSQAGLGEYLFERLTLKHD

Row | Structure (SMILES) | outcome [1] | activity change, negative = inhibition [2] | max response [2, 18] | max response [2, 19] | Potency [3] | Potency [4] | Potency [5] | Potency [6] | Potency [7] | Potency [8] | Potency [9] | Potency [10] | Potency [11] | outcome [12] | Potency [13] | Potency [14] | Potency [15] | Potency [16] | outcome [17]
1 | CC(C)NCC(O)COc1ccc(CC(N)=O)cc1 (stereo not given) | inactive | -4.52% (inactive) | -32.1% | -32.6% | inactive | inactive | inactive | inactive | inactive | inactive | inactive | inactive | inactive | inactive | inactive | inactive | inactive |  | 
2 | CC(=O)O[C@H]1CC2(C)[C@@H](C[C@@H](O)[C@H]3[C@@]4(C)CC[C@@H](O)[C@@H](C)[C@@H]4CC[C@@]32C)C1=C(CCC=C(C)C)C(=O)O (stereo not given in full) | inactive | 0.469% (inactive) | -5.46% | -5.43% | 39.8 µM (active) | inactive | 8.91 µM (active) |  |  |  | inactive | 10 µM (active) |  | inactive | inactive | inactive | inactive | inactive | 
3 | NC(N)=NC(N)=Nc1cccc(Cl)c1 | inactive | 3.33% (inactive) and -0.622% (inactive) | 13.6% and -27.3% | 18.7% and -27.9% | inactive | inactive |  |  | 11.2 µM (active) |  | inactive | 5.01 µM (active) | 8.91 µM (active) |  | inactive | inactive |  | inactive | inactive
4 | O=c1onc2n1-c1cc(Br)ccc1OC2 | inactive | 3.14% (inactive) | 64.2% | 68.1% | inactive | inactive | inactive | inactive | inactive | inactive | inactive |  | inactive |  | inactive | inactive |  | inactive | inactive
5 | Cn1c(=O)c2c(nc(/C=C/c3cccc(Cl)c3)n2C)n(C)c1=O | inactive | -4.15% (inactive) | -60.2% | -62% | inactive | inactive | 10 µM (active) |  |  |  |  | 11.2 µM (active) | 12.6 µM (active) |  | inactive | inactive |  | inactive | 
6 | CCN(CC)CCCCCCCCOC(=O)c1cc(OC)c(OC)c(OC)c1 | inactive | 0.792% (inactive) | 8.64% | 11.3% | inactive | inactive | 7.08 µM (active) |  | 5.62 µM (active) |  | 8.91 µM (active) | 3.55 µM (active) |  |  | inactive | inactive | inactive | inactive | inactive
7 | CN1CCN(c2nc3cc(C(F)(F)F)ccc3n3cccc23)CC1 | inactive | 2.45% (inactive) | 18.9% | 20.6% | inactive | inactive | 5.01 µM (active) | 8.91 µM (active) | 7.94 µM (active) | 11.2 µM (active) | 8.91 µM (active) | 5.62 µM (active) | 11.2 µM (active) |  | inactive | inactive | inactive |  | inactive
8 | NC(Cc1cccc(-c2ccccc2CP(=O)(O)O)c1)C(=O)O (stereo not given) | inactive | 1.29% (inactive) | 44.3% | 44.8% | inactive | inactive | inactive | inactive | inactive | inactive | inactive | inactive | inactive | inactive | inactive | inactive | inactive |  | 
9 | O=C(O)C1=CCCN(CCON=C(c2ccccc2)c2ccccc2)C1 | inactive | 3.28% (inactive) and 2.71% (inactive) | -11.1% and 10.2% | -9.11% and 11.8% | inactive | inactive | inactive |  | inactive | inactive | inactive | 5.62 µM (active) | inactive |  | inactive | inactive |  | inactive | inactive
10 | C=CCN1CCc2cc(O)c(O)cc2C(c2ccccc2)C1 (stereo not given) | inactive | 0.997% (inactive) | -6.45% | -5.19% | inactive | inactive | 11.2 µM (active) | 12.6 µM (active) |  | 11.2 µM (active) | 12.6 µM (active) | 7.94 µM (active) | 11.2 µM (active) |  | inactive | inactive |  | inactive | 
11 | COc1cc(CNC(=O)CCCCCCC(C)C)ccc1O | inactive | 0.247% (inactive) | 14.5% | 14.2% | inactive | inactive |  |  |  | inactive | inactive |  | inactive |  |  | inactive |  | inactive | inactive
12 | CC(=O)NCCc1c[nH]c2ccc(O)cc12 | inactive | 10.9% (inactive) | 15.4% | 28.6% | inactive | inactive | inactive | inactive | inactive | inactive |  | inactive | inactive | inactive | inactive | inactive |  | inactive | inactive
13 | CN1CCC2(CCN3CCc4c(oc5ccccc45)C3C2)N(C)C1=O (stereo not given) | inactive | -0.497% (inactive) | 45.8% | 48% | inactive | inactive |  | inactive |  | inactive | inactive |  |  |  | inactive | inactive |  | inactive | 
14 | NCCCNCCCCNCCCN | inactive | 1.21% (inactive) | 9.8% | 13.5% | inactive | inactive | inactive | inactive | inactive | inactive | inactive |  | inactive |  | inactive | inactive | inactive |  | inactive
15 | Oc1cc2c(cc1O)C(c1ccccc1)CNCC2 (stereo not given) | inactive | 4.39% (inactive) and 0.147% (inactive) | 1.14% and -18.7% | 16.2% and -20.2% | inactive | inactive |  |  |  |  |  | 11.2 µM (active) |  | inactive | inactive | inactive |  | inactive | 
16 | NC(N)=NC(N)=Nc1ccccc1 | inactive | -1.27% (inactive) and 5.81% (inactive) | 10.6% and 8.56% | 10.2% and 16.5% | inactive | inactive | inactive |  |  |  | inactive |  |  | inactive | inactive | inactive |  | inactive | inactive
17 | O=C(O)C1CCCNC1 (stereo not given) | inactive | 0.3% (inactive) | 0.529% | 0.762% | inactive | inactive | inactive | inactive | inactive | inactive |  |  | inactive | inactive | inactive | inactive | inactive | inactive | 
